Measurements published in the supplement of paper PMC6378613.

Compound: Cc1ccc(-c2ccc3c(ccc4sc5c(c43)NC[C@@H](C)NC5=O)n2)cn1
Assay: kinase activity remaining relative to vehicle control; higher = less inhibition
Description: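 In vitro radiometric kinase profiling of the MK2 inhibitor PF-3644022 at 0.1, 1 and 10 µM against a panel of kinases (MRC International Centre for Kinase Profiling, Dundee). Read-out is % kinase activity remaining relative to the vehicle control, mean of n=2.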

Chain of UniProt P04629 (P04629 whole entry, looked up): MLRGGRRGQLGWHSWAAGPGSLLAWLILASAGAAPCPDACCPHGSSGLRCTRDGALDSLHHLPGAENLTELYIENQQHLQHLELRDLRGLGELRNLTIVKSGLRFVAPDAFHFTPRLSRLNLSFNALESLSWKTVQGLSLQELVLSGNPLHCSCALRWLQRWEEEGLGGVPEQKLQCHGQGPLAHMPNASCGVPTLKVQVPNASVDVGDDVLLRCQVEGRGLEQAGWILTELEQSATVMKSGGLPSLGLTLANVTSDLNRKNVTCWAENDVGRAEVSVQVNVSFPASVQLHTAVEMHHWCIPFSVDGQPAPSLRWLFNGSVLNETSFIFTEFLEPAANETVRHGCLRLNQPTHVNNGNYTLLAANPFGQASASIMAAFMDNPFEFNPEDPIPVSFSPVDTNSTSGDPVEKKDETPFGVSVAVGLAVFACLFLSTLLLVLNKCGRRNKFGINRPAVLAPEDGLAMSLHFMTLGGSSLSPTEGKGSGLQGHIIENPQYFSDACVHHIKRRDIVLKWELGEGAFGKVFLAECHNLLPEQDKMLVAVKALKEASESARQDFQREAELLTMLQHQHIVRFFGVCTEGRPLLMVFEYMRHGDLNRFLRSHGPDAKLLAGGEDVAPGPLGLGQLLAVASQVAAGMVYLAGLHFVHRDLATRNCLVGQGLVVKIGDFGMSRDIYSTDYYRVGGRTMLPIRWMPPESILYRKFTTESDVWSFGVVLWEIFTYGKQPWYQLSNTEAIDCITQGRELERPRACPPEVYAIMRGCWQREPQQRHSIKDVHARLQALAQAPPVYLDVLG
Chain of UniProt Q8IW41 (Q8IW41 whole entry, looked up): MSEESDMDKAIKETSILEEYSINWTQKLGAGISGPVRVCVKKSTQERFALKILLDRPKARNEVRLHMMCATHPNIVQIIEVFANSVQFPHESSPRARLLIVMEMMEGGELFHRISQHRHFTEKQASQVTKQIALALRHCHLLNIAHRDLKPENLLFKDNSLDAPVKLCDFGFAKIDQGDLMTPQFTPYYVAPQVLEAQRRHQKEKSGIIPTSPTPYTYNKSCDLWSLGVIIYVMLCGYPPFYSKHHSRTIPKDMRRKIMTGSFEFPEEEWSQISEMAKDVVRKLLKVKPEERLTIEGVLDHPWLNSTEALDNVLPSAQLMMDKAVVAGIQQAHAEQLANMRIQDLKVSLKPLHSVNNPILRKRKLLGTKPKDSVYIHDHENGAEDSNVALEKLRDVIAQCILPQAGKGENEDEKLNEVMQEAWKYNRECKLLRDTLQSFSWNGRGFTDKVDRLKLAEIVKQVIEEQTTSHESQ
Chain of UniProt Q15569 (Q15569 whole entry, looked up): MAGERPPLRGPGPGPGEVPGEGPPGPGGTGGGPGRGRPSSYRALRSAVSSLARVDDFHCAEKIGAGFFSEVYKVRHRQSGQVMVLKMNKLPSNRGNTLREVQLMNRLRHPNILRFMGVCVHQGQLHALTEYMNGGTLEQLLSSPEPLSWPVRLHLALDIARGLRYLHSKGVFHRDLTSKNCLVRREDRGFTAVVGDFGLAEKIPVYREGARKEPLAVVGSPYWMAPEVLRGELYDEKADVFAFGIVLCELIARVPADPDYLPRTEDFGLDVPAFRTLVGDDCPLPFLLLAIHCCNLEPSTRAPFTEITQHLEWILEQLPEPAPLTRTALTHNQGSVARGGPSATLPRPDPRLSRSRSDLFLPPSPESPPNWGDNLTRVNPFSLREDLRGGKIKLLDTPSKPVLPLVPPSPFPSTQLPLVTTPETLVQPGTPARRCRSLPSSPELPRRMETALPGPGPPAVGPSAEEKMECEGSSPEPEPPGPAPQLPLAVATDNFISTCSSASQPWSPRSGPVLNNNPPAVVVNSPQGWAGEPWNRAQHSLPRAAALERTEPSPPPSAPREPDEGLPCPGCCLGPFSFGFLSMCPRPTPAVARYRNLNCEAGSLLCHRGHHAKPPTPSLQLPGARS
Chain of UniProt Q9P289 (Q9P289 whole entry, looked up): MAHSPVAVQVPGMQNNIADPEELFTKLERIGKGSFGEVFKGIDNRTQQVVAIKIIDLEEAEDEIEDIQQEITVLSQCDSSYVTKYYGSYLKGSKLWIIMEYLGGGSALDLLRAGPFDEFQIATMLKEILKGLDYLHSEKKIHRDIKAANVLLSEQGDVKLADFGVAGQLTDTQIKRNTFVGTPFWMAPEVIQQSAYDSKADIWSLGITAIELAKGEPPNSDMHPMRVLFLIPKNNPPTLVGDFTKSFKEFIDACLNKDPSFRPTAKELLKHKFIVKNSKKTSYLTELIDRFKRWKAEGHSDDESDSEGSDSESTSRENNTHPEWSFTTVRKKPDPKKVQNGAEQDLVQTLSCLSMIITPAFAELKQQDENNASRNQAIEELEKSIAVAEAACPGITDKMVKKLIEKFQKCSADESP
Chain of UniProt P45984 (P45984 whole entry, looked up): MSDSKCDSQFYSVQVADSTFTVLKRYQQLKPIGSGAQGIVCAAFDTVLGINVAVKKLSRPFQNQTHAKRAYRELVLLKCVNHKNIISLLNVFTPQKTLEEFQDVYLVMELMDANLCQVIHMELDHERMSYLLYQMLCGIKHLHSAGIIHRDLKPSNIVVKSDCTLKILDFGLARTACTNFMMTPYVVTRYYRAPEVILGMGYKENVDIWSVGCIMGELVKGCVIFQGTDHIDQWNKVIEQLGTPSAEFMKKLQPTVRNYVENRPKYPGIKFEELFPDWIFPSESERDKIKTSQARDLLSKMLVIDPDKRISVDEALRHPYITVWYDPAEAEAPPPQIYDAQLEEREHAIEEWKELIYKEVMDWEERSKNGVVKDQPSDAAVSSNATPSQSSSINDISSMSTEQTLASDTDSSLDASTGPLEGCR
Chain of UniProt Q13233 (Q13233 whole entry, looked up): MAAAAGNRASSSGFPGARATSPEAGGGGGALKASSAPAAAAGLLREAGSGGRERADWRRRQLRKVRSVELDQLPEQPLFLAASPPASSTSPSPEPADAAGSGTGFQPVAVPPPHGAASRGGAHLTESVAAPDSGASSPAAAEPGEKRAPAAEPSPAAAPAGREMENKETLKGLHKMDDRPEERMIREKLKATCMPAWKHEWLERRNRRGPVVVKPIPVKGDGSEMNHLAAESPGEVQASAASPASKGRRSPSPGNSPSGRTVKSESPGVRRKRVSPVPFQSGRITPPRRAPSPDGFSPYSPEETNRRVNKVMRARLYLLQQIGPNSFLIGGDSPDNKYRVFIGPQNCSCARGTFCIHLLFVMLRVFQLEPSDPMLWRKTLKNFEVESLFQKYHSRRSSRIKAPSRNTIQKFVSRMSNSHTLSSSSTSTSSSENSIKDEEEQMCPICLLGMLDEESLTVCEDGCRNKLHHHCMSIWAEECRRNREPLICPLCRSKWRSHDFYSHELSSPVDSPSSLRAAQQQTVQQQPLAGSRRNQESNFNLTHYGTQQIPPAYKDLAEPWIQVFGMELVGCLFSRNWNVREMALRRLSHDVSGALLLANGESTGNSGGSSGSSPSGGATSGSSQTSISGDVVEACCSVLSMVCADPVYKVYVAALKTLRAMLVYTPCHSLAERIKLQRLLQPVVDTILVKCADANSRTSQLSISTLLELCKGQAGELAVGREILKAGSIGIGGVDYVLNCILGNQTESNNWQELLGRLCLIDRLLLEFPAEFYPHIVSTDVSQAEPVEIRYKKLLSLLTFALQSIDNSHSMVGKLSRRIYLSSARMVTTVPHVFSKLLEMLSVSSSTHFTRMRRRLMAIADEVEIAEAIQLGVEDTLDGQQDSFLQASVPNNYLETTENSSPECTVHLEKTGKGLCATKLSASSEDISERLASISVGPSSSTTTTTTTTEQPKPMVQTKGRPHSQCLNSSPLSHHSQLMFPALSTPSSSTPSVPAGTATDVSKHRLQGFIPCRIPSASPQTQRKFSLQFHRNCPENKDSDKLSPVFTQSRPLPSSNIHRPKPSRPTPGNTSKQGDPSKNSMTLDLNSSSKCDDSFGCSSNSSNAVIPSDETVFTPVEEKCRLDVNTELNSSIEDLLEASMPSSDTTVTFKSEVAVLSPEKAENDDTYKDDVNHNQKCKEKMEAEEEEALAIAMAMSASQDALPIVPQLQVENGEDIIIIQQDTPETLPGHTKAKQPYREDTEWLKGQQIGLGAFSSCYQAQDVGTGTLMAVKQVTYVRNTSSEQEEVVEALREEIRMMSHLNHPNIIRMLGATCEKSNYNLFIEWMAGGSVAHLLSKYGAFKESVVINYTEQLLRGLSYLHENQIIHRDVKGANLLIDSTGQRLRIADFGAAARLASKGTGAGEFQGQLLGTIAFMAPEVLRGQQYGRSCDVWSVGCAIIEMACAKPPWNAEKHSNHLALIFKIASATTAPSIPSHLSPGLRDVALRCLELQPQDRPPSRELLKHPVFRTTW

| Target | kinase activity remaining (inhibitor concentration 0.1 µM) [%] | kinase activity remaining (inhibitor concentration 1 µM) [%] | kinase activity remaining (inhibitor concentration 10 µM) [%] |
| --- | --- | --- | --- |
| RIPK2 (UniProt O43353) | 93 | 94 | 39 |
| ROCK 2 | 112 | 96 | 95 |
| MST4 (UniProt Q9P289) | 99 | 101 | 91 |
| ULK2 (UniProt Q8IYT8) | 109 | 121 | 54 |
| PIM3 (UniProt Q86V86) | 55 | 18 | 3 |
| TrkA (UniProt P04629) | 121 | 100 | 83 |
| MEKK1 (UniProt Q13233) | 102 | 109 | 109 |
| IR | 123 | 125 | 133 |
| TESK1 (UniProt Q15569) | 112 | 111 | 101 |
| AMPK (hum) | 68 | 21 | 6 |
| SmMLCK | 118 | 112 | 110 |
| BTK (UniProt Q06187) | 120 | 118 | 107 |
| PRAK (UniProt Q8IW41) | 126 | 67 | 24 |
| JNK2 (UniProt P45984) | 123 | 111 | 107 |
